Sampled rows, rich in hits. Any-hit rate of the full collection: about 3.5%.
GPR151 activ = activators of human GPR151 | PathHunter beta-arrestin GPR151 cells, luminescence | 1% of 650,000 active | activation, % at 11.2 µM | AID 1508602 | Q8TDV0; in the data active means activation above about 4.9%;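 further: 0% = median of compound wells and 100% = cells with positive control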
TEAD-YAP block = TEAD-YAP interaction inhibition | HEK-TIYL cells, TEAD-Gal4/YAP UAS-luciferase luminescence | inhibition, % at 9.12 µM | 1.4% of 640,000 active; in the data active means inhibition above about 32%;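 further: 0% = median of test compound wells and 100% = reference inhibitor wells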
FBW7 activator = human FBW7 E3 ligase activation, primary screen. normalized activity (activation), % at 26.1 µM. AlphaScreen FBW7–phospho-cyclin E peptide binding, activator screen. Q969H0. 0.13% of 650,000 active. AID 1259310; in the data active means normalized activity above about 1.9%;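 further: purified mutant Fbw7 with reduced substrate affinity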
MITF inh = human MITF inhibition, primary screen. 0.91% of 650,000 active. AID 1259374. O75030. AlphaScreen MITF homodimerization, bead proximity signal. inhibition, % at 2.6 µM; in the data active means inhibition above about 50%;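 further: 0% = vehicle wells with protein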
Target sequence (O75030 whole entry, looked up): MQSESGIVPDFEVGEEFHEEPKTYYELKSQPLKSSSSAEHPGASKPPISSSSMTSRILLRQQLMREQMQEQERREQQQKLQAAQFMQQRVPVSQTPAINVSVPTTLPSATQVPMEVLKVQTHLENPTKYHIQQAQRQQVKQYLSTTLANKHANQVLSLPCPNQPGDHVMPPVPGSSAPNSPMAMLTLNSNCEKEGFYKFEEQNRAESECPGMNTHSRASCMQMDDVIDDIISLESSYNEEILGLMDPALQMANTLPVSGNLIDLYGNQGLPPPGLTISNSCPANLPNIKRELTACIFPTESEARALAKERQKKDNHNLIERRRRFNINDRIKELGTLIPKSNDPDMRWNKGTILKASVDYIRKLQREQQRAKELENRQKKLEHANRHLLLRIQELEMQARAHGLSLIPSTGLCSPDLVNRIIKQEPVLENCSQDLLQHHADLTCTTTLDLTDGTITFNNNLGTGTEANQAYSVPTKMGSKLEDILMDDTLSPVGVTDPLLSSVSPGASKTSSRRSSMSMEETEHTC
GPR151 confirm = human GPR151 activation, confirmation screen; 6,700 tested, under 10 active; shares compounds with GPR151 activ; activation, % at 11.2 µM; GPR151 PathHunter beta-arrestin cells, luminescence, 90 min; % of EA-reagent control over plate median;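 active means mean percent activation across replicates above the confirmation screen cutoff of 4.91%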
GPR119 ag = GPR119 activation, counter-screen for GPR151 activators; shares compounds with GPR151 activ; GPR119 PathHunter beta-arrestin cells, luminescence, 90 min; 0 = compound-well median, 100 = enzyme-acceptor control; activation, % at 11.2 µM; 0.3% of 6,700 active;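 active means mean percent activation in the counterscreen above 29.09%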;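 further: counterscreen on off-target GPR119 to flag nonselective hits from the GPR151 activator screen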
Numbers without * were called inactive; . = no result shown; ! = not confirmed by another sample.

SMILES	GPR151 activ	TEAD-YAP block	FBW7 activator	MITF inh	GPR151 confirm	GPR119 ag
COc1ccc(OCCOc2ccc(C)cc2OC)cc1	0	-7	0	7	.	.
CS(=O)(=O)N(CC(=O)N1CCCC1)c1ccc2c(c1)OCCO2	9.5*	9	0	6	-1	-10
Cc1cc(OCC(=O)NCc2ccc(F)cc2)ccc1Cl	6.1*	2	0	7	-1	-3
CCC(C(=O)Nc1ccc(F)cc1)n1c2ccccc2c2nc(=O)cc(C)n21 (configuration not stated)	5.3*	5	0	11	0	0
COc1ccc(NC(=O)CCS(=O)(=O)c2ccccc2)cc1	-1	-48	0	15	.	.
O=C(NCC(=O)N1CCN(c2ccccc2)CC1)c1c(F)cccc1F	6.0*	-9	0	-3	1	9
C=CCN1C(=O)C2(/C(=C(\O)c3ccc(F)cc3)C(=O)C(=O)N2CCN(C)C)c2ccccc21 (configuration not stated)	0	2	0	10	.	.
O=C1NCN(c2ccccc2)C12CCN(CCCC(c1ccc(F)cc1)c1ccc(F)cc1)CC2	7.2*!	4	0	19	-1	-12
CCc1nn(CC(=O)OC(C)C)c(=O)c2cc3oc(C)cc3n12	5.4*	-19	0	7	-1	-6
CN(CC(=O)Nc1cccc(F)c1)CC(=O)Nc1ccccc1-c1ccccc1	0	2	0	-1	.	.
CC1CN(C(=O)CCC(=O)N2CCN(c3ccccn3)CC2)c2ccccc2O1 (configuration not stated)	6.1*	-2	0	-7	0	0
CSc1ccccc1C(=O)Nc1ccc2c(c1)CC(=O)N2	5.3*	6	0	6	0	-3
COc1ccc(-c2cccc(C(=O)NCc3cccc(C(F)(F)F)c3)c2)cc1	0	6	0	11	.	.
CCCCCCn1c(N2CC(C)CC(C)C2)nc2c1c(=O)[nH]c(=O)n2C (configuration not stated)	5.8*	-5	0	11	0	7
COc1cc(OC)c(OC)cc1/C=N/NC(=O)Cn1ccnc1C	3	1	0	8	.	.
COc1ccccc1CN1C[C@@H]2C[C@@H](c3cccc(SC)c3)N3CCC[C@@]23C1=O	6.5*	-6	0	8	-1	-21
CC(C)(CO)NCc1ccc(Br)cc1	5.3*	7	0	-21	-1	-7
c1ccc2c(c1)CCN(c1nc(NCCN3CCOCC3)c3ncn(-c4ccsc4)c3n1)C2	0	-1	0	10	.	.
CCCOc1ccc(C2C(C(=O)OC3CCCCC3)=C(C)NC3=C2C(=O)CCC3)cc1OC (configuration not stated)	7.2*	17	1	12	-1	-6
NC(=O)c1cccc2nc3ccccc3nc12	8.8*	4	0	1	0	-8
COc1ccccc1-n1c(CNC(=O)c2ccccc2F)n[nH]c1=S	1	6	0	-64	.	.
CC(=O)N(C)c1ccc(NC(=O)COc2cc(C)cc(C)c2)cc1	4.9*	-2	0	-4	-1	-10
Cc1ccc2[nH]c3c(c2c1)CCCC3NCc1ccc(F)cc1 (configuration not stated)	14*	49*	0	13	0	-2
COc1ccccc1NC(=O)COc1ccc(C(=O)O)cc1	7.9*	2	0	15	0	0
O=C(O)c1ccc2nc(-c3ccccc3)sc2c1	-5	-13	0	19	.	.
SMILES	GPR151 activ	TEAD-YAP block	FBW7 activator	MITF inh	GPR151 confirm	GPR119 ag
Cc1cccn2c(CN3CCN(c4ccncc4)CC3)c(C(=O)N3CCCCC3)nc12	5.2*	8	0	-11	0	5
COc1ccccc1N1CCN(c2ncc(C(=O)N3CCCC3)c3ccccc23)CC1	0	6	0	3	.	.
CC(C)OCCCNC(=O)CCc1nnc2n(Cc3ccccc3)c(=O)c3ccccc3n12	0	5	0	13	.	.
COc1cc(NC(=O)c2cccc(-n3cc(Nc4cnnn4-c4ccccc4)cn3)c2)ccc1N1CCOCC1	-2	18	0	7	.	.
Nc1nnc(-c2ccc(C(=O)O)cc2)s1	7.6*	-5	0	5	1	0
CCOc1ccccc1N1CCN(C(=O)Nc2ccc(OC)c(OC)c2)CC1	7.8*	-1	0	-2	-1	-18
O=C(C[n+]1ccccc1)Nc1ccccc1C(=O)O	7.5*	4	0	-6	1	-2
COCCNC(=O)CC1Nc2cc(C)c(C)cc2NC1=O (configuration not stated)	-1	3	0	15	.	.
Cc1ccc(C2N=C(c3ccc4c(c3)OCO4)CC(c3cc(Br)ccc3O)N2)c(C)c1 (configuration not stated)	0	8	0	39	.	.
COc1cc(C(=O)N2CCCCC2)cc(Cl)c1OC	6.8*	-6	0	-2	0	6
COc1ccc2nc(NC(=O)C34CCC(C)(C(=O)C3)C4(C)C)sc2c1 (configuration not stated)	9.1*	-11	0	-4	0	-9
Cc1ccc(CNC2CCN(Cc3ccccc3)CC2)o1	0	1	0	23	.	.
COc1ccc(Nc2nc(C)c3ccccc3n2)cc1	1	-51	0	3	.	.
Cc1ccc(N2C(=O)CC(NCc3ccccc3Cl)C2=O)cc1 (configuration not stated)	1	-8	0	7	.	.
COc1ccc([N+](=O)[O-])cc1/C=N/N(CCO)C1=NS(=O)(=O)c2ccccc21	2	-3	0	15	.	.
CCOc1ccc(C(C)NC(=O)c2ccc(OC)cc2)cc1 (configuration not stated)	6.2*	5	0	14	1	10
COc1cccc2cc(-c3cc(=O)oc4cc(OCC#N)ccc34)c(=O)oc12	0	8	0	-7	.	.
Cc1ccccc1CSc1nn2c(=O)c(C)nnc2s1	6.8*	1	-1	-6	1	14
COc1ccc(CCNc2nc(N3CCCC3)nc(N3CCCC3)n2)cc1OC	5.1*	-18	0	18	1	-8
CN(C)c1ccc(/C=C(\C#N)C(=O)Nc2sc3c(c2C(N)=O)CCCC3)cc1	0	-1	0	8	.	.

High-throughput results (PubChem)
